Test results as given in the supplement of paper PMC8728848.
Shown is part of a subset that was picked to be rich in the strongest signals.

Experiments:
Assay in all cases: glycan array binding signal (z-score within array); higher = stronger binding
Settings in all cases: glycan notation: IUPAC condensed, linker removed
Fuc(a1-2)Gal(b1-4)GlcNAc = molecular target: Fuc(a1-2)Gal(b1-4)GlcNAc
Method in brief: (§1)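 Arrays were curated from the Consortium for Functional Glycomics database, 3228 in total, and kept only where the protein sequence was available. Binding is expressed as a within-array Z-score. This score was averaged across arrays of the same protein sequence at different concentrations or buffers and across linkers, and negative values can be read as non-binding.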

[1] = molecular target: Fuc(a1-2)Gal(b1-4)GlcNAc(b1-3)Gal(b1-4)GlcNAc(b1-3)Gal(b1-4)GlcNAc
Method in brief: as §1

Fuc(a1-2)Gal6S(b1-4)Glc = molecular target: Fuc(a1-2)Gal6S(b1-4)Glc
Method in brief: as §1

Fuc(a1-2)GlcNAc = molecular target: Fuc(a1-2)GlcNAc
Method in brief: as §1

[2] = molecular target: Fuc(a1-2)[GalNAc(a1-3)]Gal(b1-4)GlcNAc(b1-2)Man(a1-3)[Fuc(a1-2)[GalNAc(a1-3)]Gal(b1-4)GlcNAc(b1-2)Man(a1-6)]Man(b1-4)GlcNAc(b1-4)GlcNAc
Method in brief: as §1

[3] = molecular target: Fuc(a1-2)[GalNAc(a1-3)]Gal(b1-4)GlcNAc(b1-3)Gal(b1-4)GlcNAc
Method in brief: as §1

[4] = molecular target: Fuc(a1-3)[Gal(b1-4)]GlcNAc
Method in brief: as §1

[5] = molecular target: Fuc(a1-3)[Gal(b1-4)]GlcNAc(b1-2)Man(a1-3)[Fuc(a1-3)[Gal(b1-4)]GlcNAc(b1-2)Man(a1-6)]Man(b1-4)GlcNAc(b1-4)[Fuc(a1-6)]GlcNAc
Method in brief: as §1

[6] = molecular target: Fuc(a1-3)[GalNAc(b1-4)]GlcNAc
Method in brief: as §1

Gal(a1-3)Gal(b1-3)GlcNAc = molecular target: Gal(a1-3)Gal(b1-3)GlcNAc
Method in brief: as §1

Gal(b1-3)GlcNAc = molecular target: Gal(b1-3)GlcNAc
Method in brief: as §1

[7] = molecular target: Gal(b1-3)GlcNAc(b1-3)Gal(b1-4)GlcNAc(b1-6)[Gal(b1-3)GlcNAc(b1-3)]Gal(b1-4)Glc
Method in brief: as §1

[8] = molecular target: Gal(b1-3)GlcNAc(b1-6)Gal(b1-4)GlcNAc
Method in brief: as §1

[9] = molecular target: Gal(b1-3)[Fuc(a1-4)]GlcNAc(b1-3)Gal(b1-4)[Fuc(a1-3)]GlcNAc
Method in brief: as §1

[10] = molecular target: Gal(b1-4)GlcNAc(b1-2)Man(a1-3)[Man(a1-6)]Man(b1-4)GlcNAc(b1-4)GlcNAc
Method in brief: as §1

[11] = molecular target: Gal(b1-4)GlcNAc(b1-2)Man(a1-6)Man(b1-4)GlcNAc(b1-4)GlcNAc
Method in brief: as §1

[12] = molecular target: Gal(b1-4)GlcNAc(b1-2)[Gal(b1-4)GlcNAc(b1-4)]Man(a1-3)[Gal(b1-4)GlcNAc(b1-2)Man(a1-6)]Man(b1-4)GlcNAc(b1-4)GlcNAc
Method in brief: as §1

[13] = molecular target: Gal(b1-4)GlcNAc(b1-2)[Gal(b1-4)GlcNAc(b1-4)]Man(a1-3)[GlcNAc(b1-4)][Gal(b1-4)GlcNAc(b1-2)[Gal(b1-4)GlcNAc(b1-6)]Man(a1-6)]Man(b1-4)GlcNAc(b1-4)GlcNAc
Method in brief: as §1

Gal3S(b1-3)GlcNAc = molecular target: Gal3S(b1-3)GlcNAc
Method in brief: as §1

[14] = molecular target: GlcNAc(a1-4)Gal(b1-4)GalNAc
Method in brief: as §1

[15] = molecular target: GlcNAc(b1-3)[GlcNAc(b1-6)]GlcNAc(b1-4)GlcNAc
Method in brief: as §1

[16] = molecular target: Man(a1-2)Man(a1-2)Man(a1-6)[Man(a1-3)]Man
Method in brief: as §1

[17] = molecular target: Man(a1-2)Man(a1-3)[Man(a1-2)Man(a1-6)]Man
Method in brief: as §1

[18] = molecular target: Man(a1-2)Man(a1-3)[Man(a1-2)Man(a1-6)]Man(a1-6)[Man(a1-2)Man(a1-2)Man(a1-3)]Man
Method in brief: as §1

[19] = molecular target: Man(a1-2)Man(a1-6)[Man(a1-3)]Man(a1-6)[Man(a1-2)Man(a1-2)Man(a1-3)]Man
Method in brief: as §1

[20] = molecular target: Man(a1-2)Man(a1-6)[Man(a1-3)]Man(a1-6)[Man(a1-2)Man(a1-2)Man(a1-3)]Man(b1-4)GlcNAc(b1-4)GlcNAc
Method in brief: as §1

Man(a1-3)[Man(a1-6)]Man = molecular target: Man(a1-3)[Man(a1-6)]Man
Method in brief: as §1

[21] = molecular target: Man(a1-3)[Man(a1-6)]Man(a1-6)[Man(a1-2)Man(a1-3)]Man(b1-4)GlcNAc(b1-4)GlcNAc
Method in brief: as §1

[22] = molecular target: Man(a1-3)[Man(a1-6)]Man(a1-6)[Man(a1-3)]Man(b1-4)GlcNAc(b1-4)GlcNAc
Method in brief: as §1

[23] = molecular target: Man(a1-3)[Man(a1-6)]Man(b1-4)GlcNAc(b1-4)GlcNAc
Method in brief: as §1

B1: BC2L-A (Burkholderia cenocepacia), Q1BKJ8_BURCA (protein)
chain: ADSQTSSNRAGEFSIPPNTDFRAIFFANAAEQQHIKLFIGDSQEPAAYHKLTTRDGPREATLNSGNGKIRFEVSVNGKPSATDARLAPINGKKSDGSPFTVNFGIVVSEDGHDSDYNDGIVVLQWPIG
glycan array binding signal (z-score) (Fuc(a1-2)Gal(b1-4)GlcNAc): 0.167
glycan array binding signal (z-score) [1]: 0.018
glycan array binding signal (z-score) (Fuc(a1-2)Gal6S(b1-4)Glc): -0.176
glycan array binding signal (z-score) (Fuc(a1-2)GlcNAc): -0.178
glycan array binding signal (z-score) [2]: -0.165
glycan array binding signal (z-score) [3]: -0.296
glycan array binding signal (z-score) [4]: -0.285
glycan array binding signal (z-score) [5]: -0.217
glycan array binding signal (z-score) [6]: -0.263
glycan array binding signal (z-score) (Gal(a1-3)Gal(b1-3)GlcNAc): -0.284
glycan array binding signal (z-score) (Gal(b1-3)GlcNAc): -0.29
glycan array binding signal (z-score) [7]: -0.22
glycan array binding signal (z-score) [8]: -0.219
glycan array binding signal (z-score) [9]: -0.086
glycan array binding signal (z-score) [10]: 2.13
glycan array binding signal (z-score) [11]: -0.182
glycan array binding signal (z-score) [12]: -0.144
glycan array binding signal (z-score) [13]: -0.22
glycan array binding signal (z-score) (Gal3S(b1-3)GlcNAc): 0.002
glycan array binding signal (z-score) [14]: -0.296
glycan array binding signal (z-score) [15]: -0.249
glycan array binding signal (z-score) [16]: 4.07
glycan array binding signal (z-score) [17]: 2.25
glycan array binding signal (z-score) [18]: 4.82
glycan array binding signal (z-score) [19]: 4.09
glycan array binding signal (z-score) [20]: 5.06
glycan array binding signal (z-score) (Man(a1-3)[Man(a1-6)]Man): 5.28
glycan array binding signal (z-score) [21]: 5.49
glycan array binding signal (z-score) [22]: 4.38
glycan array binding signal (z-score) [23]: 4.23
